Test results as given in PubChem BioAssay AID1159580 (chemical genetic matrix, 2015).
“And” between values parts separate entries of the source, which are not always exact repeats. Identical values can stand only once. In all, about 5,500 compounds went through this assay and about 2,000 (36%) were called active. Another 18% or so got no clear call; they are omitted. No stated cut-off is given here; in the data, active means normalized growth mostly below about 0.91 (no sharp cut-off); inconclusive means no clear call, values can overlap the other calls; inactive means mostly above about 0.92. This is one part of the list.

Test: chemical genetic growth profiling, strain panel (AID 1159580);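 further: tested at 20 µM; growth read once vehicle control cultures reached saturation at 30 °C; 1 = growth at the plate median or of vehicle wells; lower values mean less growth of the strain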
Conditions: S. cerevisiae deletion strains, growth OD

Measured: normalized growth

C=C1C2CC[C@@]3(C)[C@H](c4ccoc4)OC(=O)C[C@]13O[C@H]1CC(O)C(C)(C)C(CC(=O)OC)[C@@]21C (stereo not given in full)
inactive: locus YAL021C, strain ccr4, active compounds read low 0.962 | locus YAL026C, strain drs2, active compounds read low 0.934 | locus YAL030W, strain snc1, active compounds read low 0.949 | locus YBL061C, strain skt5, active compounds read low 0.984 | locus YBR009C, strain hhf1, active compounds read low 0.972 | locus YBR021W, strain FUR4, active compounds read low 0.991 | locus YBR023C, strain chs3, active compounds read low 0.981 | locus YBR171W, strain sec66, active compounds read low 0.98 | locus YBR229C, strain ROT2, active compounds read low 0.995 | locus YBR231C, strain swc5, active compounds read low 0.974 | locus YBR279W, strain paf1, active compounds read low 0.978 | locus YCL011C, strain gbp2, active compounds read low 0.984 | locus YCL016C, strain dcc1, active compounds read low 0.983 | locus YCL029C, strain bik1, active compounds read low 1.01 | locus YCL061C, strain MRC1, active compounds read low 0.989 | locus YCL069W, strain vba3, active compounds read low 0.979 | locus YCR088W, strain abp1, active compounds read low 0.977 | locus YDL005C, strain med2, active compounds read low 0.952 | locus YDL035C, strain GPR1, active compounds read low 0.999 | locus YDL040C, strain nat1, active compounds read low 0.982 | locus YDL074C, strain BRE1, active compounds read low 0.999 | locus YDL101C, strain DUN1, active compounds read low 0.999 | locus YDL185W, strain tfp1, active compounds read low 1.02 | locus YDL192W, strain arf1, active compounds read low 1.01 | locus YDR001C, strain nth1, active compounds read low 0.962 | locus YDR069C, strain doa4, active compounds read low 0.957 | locus YDR101C, strain arx1, active compounds read low 1.01 | locus YDR137W, strain rgp1, active compounds read low 0.938 | locus YDR150W, strain NUM1, active compounds read low 0.98 | locus YDR159W, strain sac3, active compounds read low 0.936 | locus YDR162C, strain NBP2, active compounds read low 1.01 | locus YDR195W, strain ref2 0.937 | locus YDR297W, strain sur2, active compounds read low 0.965 | locus YDR318W, strain mcm21, active compounds read low 1.02 | locus YDR334W, strain swr1, active compounds read low 0.966 | locus YDR335W, strain msn5, active compounds read low 0.967 | locus YDR388W, active compounds read low 1 | locus YDR392W, strain spt3, active compounds read low 0.97 | locus YDR502C, strain sam2, active compounds read low 1 | locus YEL003W, strain gim4, active compounds read low 0.975 | locus YEL037C, strain rad23, active compounds read low 0.976 | locus YEL061C, strain CIN8 (second series), active compounds read low 0.966 | locus YEL061C, strain CIN8, active compounds read low 1.05 | locus YER015W, strain faa2, active compounds read low 0.985 | locus YER016W, strain bim1, active compounds read low 0.967 | locus YER110C, active compounds read low 1.02 | locus YER111C, strain swi4, active compounds read low 0.988 | locus YER155C, strain BEM2 (second series), active compounds read low 0.955 | locus YER155C, strain BEM2, active compounds read low 1 | locus YER167W, strain BCK2, active compounds read low 1 | locus YFR010W, strain ubp6, active compounds read low 0.965 | locus YGL078C, strain dbp3, active compounds read low 1.02 | locus YGL086W, strain mad1, active compounds read low 1.02 | locus YGL167C, strain pmr1, active compounds read low 0.963 | locus YGL173C, strain kem1, active compounds read low 0.961 | locus YGL227W, strain vid30, active compounds read low 0.986 | locus YGL240W, strain doc1, active compounds read low 0.97 | locus YGL248W, strain PDE1, active compounds read low 1.01 | locus YGL253W, strain hxk2, active compounds read low 0.972 | locus YGR135W, strain pre9, active compounds read low 1.01 | locus YGR252W, strain gcn5, active compounds read low 1.02 | locus YHR013C, strain ard1, active compounds read low 0.939 | locus YHR027C, strain rpn1, active compounds read low 0.967 | locus YHR030C, strain SLT2, active compounds read low 1.01 and 0.963 | locus YHR079C, strain IRE1 (second series), active compounds read low 1.01 | locus YHR079C, strain IRE1, active compounds read low 0.973 | locus YHR094C, strain hxt1, active compounds read low 1.01 | locus YHR129C, strain ARP1, active compounds read low 1 | locus YHR142W, strain chs7, active compounds read low 0.986 | locus YHR200W, strain rpn10, active compounds read low 0.993 | locus YIL066C, strain RNR3, active compounds read low 0.997 | locus YIL073C, strain SPO22, active compounds read low 1.06 | locus YIL125W, strain kgd1, active compounds read low 1.01 | locus YIR030C, strain dcg1, active compounds read low 1.01 | locus YJL092W, strain hpr5, active compounds read low 0.975 | locus YJL095W, strain BCK1 (second series), active compounds read low 0.956 | locus YJL095W, strain BCK1, active compounds read low 1.01 and 0.974 | locus YJL115W, strain asf1, active compounds read low 0.937 | locus YJL129C, strain trk1, active compounds read low 0.963 | locus YJL134W, strain LCB3, active compounds read low 1.01 | locus YJL154C, strain vps35, active compounds read low 0.973 | locus YJL164C, strain tpk1, active compounds read low 0.972 | locus YJL166W, strain qcr8, active compounds read low 0.97 | locus YJL168C, strain set2, active compounds read low 1.01 | locus YJL187C, strain SWE1 (second series), active compounds read low 1
